Test results taken from PubChem BioAssay (EPA / NIEHS).
Inconclusive results are not listed. The source made the active and inactive calls. How the source made its calls: active means hit-call score of the fitted dose curve at least 0.9, where 1 is the maximum; inconclusive means response in the unintended direction; inactive means score below 0.9.

Target: human Dopamine Transporter (DAT), SLC6A3 (gene 6531) (UniProt Q01959)
Test: NVS_TR_hDAT: NovaScreen (NVS) Transporter Assay for human Dopamine Transporter (DAT) (AID 2283374);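 further: activity means loss of bound radioligand signal relative to DMSO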
Method in brief: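 Extracted human SLC6A3 protein incubated 1 h with radioligand and test chemical; bound fraction separated on filters and counted. Single 25 uM duplicate screen preceded concentration-response follow-up; positive and negative controls on every plate.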

human Dopamine Transporter (DAT), SLC6A3 (gene 6531), sequence (Q01959 whole entry, looked up): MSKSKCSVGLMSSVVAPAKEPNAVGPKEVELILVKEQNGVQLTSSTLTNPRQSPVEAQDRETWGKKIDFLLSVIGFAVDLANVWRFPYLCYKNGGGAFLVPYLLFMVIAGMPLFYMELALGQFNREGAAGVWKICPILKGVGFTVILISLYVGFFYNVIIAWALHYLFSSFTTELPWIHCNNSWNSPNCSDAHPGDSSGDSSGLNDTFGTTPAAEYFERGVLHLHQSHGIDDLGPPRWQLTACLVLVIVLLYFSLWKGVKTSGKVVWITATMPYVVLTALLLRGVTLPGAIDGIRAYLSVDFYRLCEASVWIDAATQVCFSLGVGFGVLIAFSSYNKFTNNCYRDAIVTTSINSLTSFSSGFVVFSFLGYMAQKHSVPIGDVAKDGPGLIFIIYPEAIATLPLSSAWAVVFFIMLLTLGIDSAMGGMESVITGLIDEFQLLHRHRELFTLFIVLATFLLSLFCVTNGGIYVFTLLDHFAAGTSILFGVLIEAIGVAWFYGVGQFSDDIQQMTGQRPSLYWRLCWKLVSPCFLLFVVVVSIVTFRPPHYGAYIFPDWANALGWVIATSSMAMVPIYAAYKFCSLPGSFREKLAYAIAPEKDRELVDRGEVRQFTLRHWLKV

| SMILES | AC50 | outcome |
| --- | --- | --- |
| Oc1ccc(Nc2ccccc2)cc1 | 6.97 µM (active) |  |
| CCN(CC)c1ccc2c(C)cc(=O)oc2c1 | 20.2 µM (active) |  |
| CCCCNc1ccccc1 |  | inactive |
| CCCCCCCCCCCCCCCC[N+](C)(C)Cc1ccccc1 | 1.89 µM (active) |  |
| Nc1ccc(Oc2cccc(Oc3ccc(N)cc3)c2)cc1 | 1.02 µM (active) |  |

Target: rat Serotonin Transporter (SERT), Slc6a4 (gene 25553) (UniProt P31652)
Test: NVS_TR_rSERT: NovaScreen (NVS) Transporter Assay for rat Serotonin Transporter (SERT) (AID 2283375)
Method in brief: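 Steps: rat forebrain membranes dosed with chemical (25 uM duplicate primary; concentration series for actives); 1 h incubation; labelled ligand bound, filtered, counted by scintillation. Activity scored as signal loss vs DMSO.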

rat Serotonin Transporter (SERT), Slc6a4 (gene 25553), sequence (P31652 whole entry, looked up): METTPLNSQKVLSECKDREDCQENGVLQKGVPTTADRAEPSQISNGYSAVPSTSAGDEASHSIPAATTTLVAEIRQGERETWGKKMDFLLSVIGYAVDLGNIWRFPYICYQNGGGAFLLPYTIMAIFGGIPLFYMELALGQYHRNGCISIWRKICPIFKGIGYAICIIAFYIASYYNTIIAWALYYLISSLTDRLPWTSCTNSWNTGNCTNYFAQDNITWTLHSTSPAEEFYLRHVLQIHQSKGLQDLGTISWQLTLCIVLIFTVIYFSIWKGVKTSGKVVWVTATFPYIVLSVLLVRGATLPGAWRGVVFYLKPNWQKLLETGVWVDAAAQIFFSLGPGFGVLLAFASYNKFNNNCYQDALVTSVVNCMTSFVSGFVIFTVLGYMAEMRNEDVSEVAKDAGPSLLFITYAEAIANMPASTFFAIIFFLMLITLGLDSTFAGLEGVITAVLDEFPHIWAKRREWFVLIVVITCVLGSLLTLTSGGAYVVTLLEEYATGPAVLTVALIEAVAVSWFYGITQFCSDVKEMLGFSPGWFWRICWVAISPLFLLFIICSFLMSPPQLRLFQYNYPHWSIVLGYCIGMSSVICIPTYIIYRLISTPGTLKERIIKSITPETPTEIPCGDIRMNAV

| SMILES | outcome | AC50 |
| --- | --- | --- |
| Cc1cccc(N(C)C)c1 | inactive |  |
| C#C[C@]1(O)CC[C@H]2[C@@H]3CCc4cc(OC)ccc4[C@H]3CC[C@@]21C |  | 19 µM (active) |
| CCCCCCCCCCCCCCCC[N+](C)(C)Cc1ccccc1 | inactive |  |

Target: human Norepinephrine Transporter (NET), SLC6A2 (gene 6530) (UniProt P23975)
Test: NVS_TR_hNET: NovaScreen (NVS) Transporter Assay for human Norepinephrine Transporter (NET) (AID 2283377);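 further: cell-free membrane protein extracted from CHO cells expressing human NET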;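 on AC50: displacement of radioligand from human NET seen as loss of scintillation signal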
Method in brief: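 In this cell-free binding screen, chemicals at 25 uM (duplicate) compete with a radioligand for CHO-derived human NET over 1 hour, with filter-based radiodetection.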

human Norepinephrine Transporter (NET), SLC6A2 (gene 6530), sequence (P23975 whole entry, looked up): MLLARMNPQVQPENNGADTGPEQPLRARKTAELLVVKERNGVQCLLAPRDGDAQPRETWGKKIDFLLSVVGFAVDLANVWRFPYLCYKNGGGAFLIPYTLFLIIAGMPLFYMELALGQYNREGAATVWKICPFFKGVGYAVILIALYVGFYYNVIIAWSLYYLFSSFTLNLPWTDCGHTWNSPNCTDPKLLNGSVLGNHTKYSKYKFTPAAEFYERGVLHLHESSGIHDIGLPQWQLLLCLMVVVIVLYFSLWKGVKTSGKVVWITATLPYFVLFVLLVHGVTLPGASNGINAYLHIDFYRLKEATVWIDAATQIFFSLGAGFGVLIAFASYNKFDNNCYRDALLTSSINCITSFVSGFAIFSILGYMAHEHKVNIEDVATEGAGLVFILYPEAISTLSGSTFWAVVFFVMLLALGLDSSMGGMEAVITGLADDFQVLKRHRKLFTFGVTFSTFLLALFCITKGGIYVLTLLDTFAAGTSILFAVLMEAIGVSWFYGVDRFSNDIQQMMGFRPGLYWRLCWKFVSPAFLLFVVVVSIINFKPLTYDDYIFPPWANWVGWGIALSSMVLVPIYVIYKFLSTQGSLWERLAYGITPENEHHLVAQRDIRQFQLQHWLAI

| SMILES | outcome | AC50 |
| --- | --- | --- |
| CC(C)c1ccccc1N | inactive |  |
| O[Si](c1ccccc1)(c1ccccc1)c1ccccc1 |  | 25 µM (active) |
| Oc1ccc(Nc2ccccc2)cc1 |  | 11.9 µM (active) |
| CCN(CC)c1ccc2c(C)cc(=O)oc2c1 |  | 25 µM (active) |
| C#C[C@]1(O)CC[C@H]2[C@@H]3CCc4cc(OC)ccc4[C@H]3CC[C@@]21C |  | 3.99 µM (active) |
| CO[Si](OC)(c1ccccc1)c1ccccc1 | inactive |  |
| CCCCCCCCCCCCCCCC[N+](C)(C)Cc1ccccc1 |  | 2.45 µM (active) |
| Nc1ccc(Oc2cccc(Oc3ccc(N)cc3)c2)cc1 | inactive |  |

Target: mouse Estrogen Receptor alpha (Era), Esr1 (gene 13982) (UniProt P19785)
Test: NVS_NR_mERa: NovaScreen (NVS) Nuclear Receptor Binding Assay for mouse Estrogen Receptor alpha (Era) (AID 2283378);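 further: hit means loss of bound radioligand signal relative to DMSO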
Method in brief: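 Test chemicals competed against a specific radioligand for binding to cell-free mouse Era. Duplicate wells at 25 uM were read 18 hours later by filter-based radiodetection, with loss of signal against DMSO scored as activity.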

mouse Estrogen Receptor alpha (Era), Esr1 (gene 13982), sequence (P19785 whole entry, looked up): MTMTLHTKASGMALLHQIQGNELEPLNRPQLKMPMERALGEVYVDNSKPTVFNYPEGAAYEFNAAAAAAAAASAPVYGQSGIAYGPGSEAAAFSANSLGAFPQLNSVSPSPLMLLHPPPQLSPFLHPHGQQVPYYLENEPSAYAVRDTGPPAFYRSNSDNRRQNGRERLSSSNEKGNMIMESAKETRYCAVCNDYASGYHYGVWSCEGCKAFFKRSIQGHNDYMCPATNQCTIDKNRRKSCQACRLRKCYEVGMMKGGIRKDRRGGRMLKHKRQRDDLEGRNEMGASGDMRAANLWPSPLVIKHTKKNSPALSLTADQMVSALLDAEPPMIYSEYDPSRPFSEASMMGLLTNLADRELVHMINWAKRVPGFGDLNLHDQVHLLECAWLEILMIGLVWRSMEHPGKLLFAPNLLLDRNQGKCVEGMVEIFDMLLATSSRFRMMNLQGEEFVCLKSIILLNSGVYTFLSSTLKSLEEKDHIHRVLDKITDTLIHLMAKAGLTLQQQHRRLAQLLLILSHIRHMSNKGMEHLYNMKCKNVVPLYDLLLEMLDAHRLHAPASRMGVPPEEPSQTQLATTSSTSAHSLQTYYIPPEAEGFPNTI

| SMILES | outcome | AC50 |
| --- | --- | --- |
| CCCCC(CC)COP(=O)(O)OCC(CC)CCCC (stereo not given) | inactive |  |
| CC(Cc1ccc(O)c(O)c1)C(C)Cc1ccc(O)c(O)c1 (stereo not given) |  | 1.82 µM (active) |
| Oc1ccc(Nc2ccccc2)cc1 | inactive |  |
| C#C[C@]1(O)CC[C@H]2[C@@H]3CCc4cc(OC)ccc4[C@H]3CC[C@@]21C | inactive |  |
| C(=C(c1ccccc1)c1ccccc1)c1ccccc1 |  | 8.44 µM (active) |
| c1ccc(B(c2ccccc2)c2ccccc2)cc1 | inactive |  |

Target: Agonist Androgen Response Element (ARE), AR (gene 367) (UniProt P10275)
Test: OT_AR_ARELUC_AG_1440: Odyssey Thera (OT) 24-hour CHO-K1 Luciferase Assay for Agonist Androgen Response Element (ARE) (AID 2283379)
Method in brief: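 Luminescence increase above DMSO, read after a 24 h compound treatment of CHO-K1 cells expressing an androgen response element luciferase reporter, gives the single primary endpoint; concentration-response fitting used the positive direction.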

Agonist Androgen Response Element (ARE), AR (gene 367), sequence (P10275 whole entry, looked up): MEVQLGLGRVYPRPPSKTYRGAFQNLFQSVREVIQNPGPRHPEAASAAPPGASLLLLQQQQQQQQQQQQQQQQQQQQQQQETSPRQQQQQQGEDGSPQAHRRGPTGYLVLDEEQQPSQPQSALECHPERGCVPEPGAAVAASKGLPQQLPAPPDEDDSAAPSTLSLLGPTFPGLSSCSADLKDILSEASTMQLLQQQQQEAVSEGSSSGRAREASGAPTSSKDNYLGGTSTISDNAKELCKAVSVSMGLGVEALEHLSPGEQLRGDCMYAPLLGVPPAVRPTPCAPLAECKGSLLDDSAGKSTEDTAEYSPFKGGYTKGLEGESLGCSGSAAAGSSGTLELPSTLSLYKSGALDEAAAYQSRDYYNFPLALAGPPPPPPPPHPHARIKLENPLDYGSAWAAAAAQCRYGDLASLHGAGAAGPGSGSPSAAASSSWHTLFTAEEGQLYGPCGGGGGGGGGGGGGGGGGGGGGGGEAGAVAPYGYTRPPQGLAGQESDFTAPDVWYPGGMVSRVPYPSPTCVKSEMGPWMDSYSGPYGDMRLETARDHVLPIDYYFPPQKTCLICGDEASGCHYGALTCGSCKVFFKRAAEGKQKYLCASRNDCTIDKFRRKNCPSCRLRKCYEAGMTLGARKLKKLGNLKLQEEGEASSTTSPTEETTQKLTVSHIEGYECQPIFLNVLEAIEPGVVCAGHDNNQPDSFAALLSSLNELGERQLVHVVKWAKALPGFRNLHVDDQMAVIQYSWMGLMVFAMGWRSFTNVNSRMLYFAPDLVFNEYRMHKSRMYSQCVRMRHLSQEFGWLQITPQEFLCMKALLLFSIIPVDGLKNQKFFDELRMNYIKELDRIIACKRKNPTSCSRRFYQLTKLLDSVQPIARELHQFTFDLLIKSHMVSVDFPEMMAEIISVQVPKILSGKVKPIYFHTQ

| SMILES | outcome |
| --- | --- |
| CCCCCCC(C)OC(=O)CCCCC(=O)OC(C)CCCCCC (stereo not given) | inactive |
| CNC(=S)NC | inactive |
| [Co] | inactive |
